Results as given in PMC11574364.

Assays:
Assay in all cases: protein domain microarray probed with biotinylated miRNA; Domain array: 20 mM Tris-HCl pH 7.4, 200 mM KCl, 0.2 mM EDTA, 0.05% NP40, 2 ug/ul heparin, overnight 4 C. ORF array: PBS pH 7.0 with RNase inhibitor, 100 ng RNA; high values mean tight binding
Settings in all cases: ssRNA
CELF2(1-2) = CELF2(1-2) (Homo sapiens, UniProt O95319)
CELF4(1-2) = CELF4(1-2) (Homo sapiens, UniProt Q9BZC1)
BOLL = molecular target: T1, BOLL (Homo sapiens, UniProt Q8N9W6)
T1 sequence: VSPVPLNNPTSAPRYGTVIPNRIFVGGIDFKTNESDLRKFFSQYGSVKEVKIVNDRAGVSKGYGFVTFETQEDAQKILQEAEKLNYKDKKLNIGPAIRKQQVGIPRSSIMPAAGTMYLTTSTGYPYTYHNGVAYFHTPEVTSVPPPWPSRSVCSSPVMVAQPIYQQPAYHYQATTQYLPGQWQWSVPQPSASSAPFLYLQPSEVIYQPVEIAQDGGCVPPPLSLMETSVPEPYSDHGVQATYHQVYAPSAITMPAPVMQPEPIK

CELF1(1-2) = CELF1(1-2) (Homo sapiens, UniProt Q92879)
CELF1(1-2), sequence (Q92879 1-210): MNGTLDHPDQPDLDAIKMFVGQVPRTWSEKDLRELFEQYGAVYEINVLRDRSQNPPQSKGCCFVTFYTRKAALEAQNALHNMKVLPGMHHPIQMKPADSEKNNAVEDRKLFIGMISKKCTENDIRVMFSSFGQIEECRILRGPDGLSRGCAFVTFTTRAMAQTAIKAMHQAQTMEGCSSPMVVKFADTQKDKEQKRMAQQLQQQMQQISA

CELF2(3) = CELF2(3) (Homo sapiens, UniProt O95319)
CELF2(3), sequence (O95319 396-508): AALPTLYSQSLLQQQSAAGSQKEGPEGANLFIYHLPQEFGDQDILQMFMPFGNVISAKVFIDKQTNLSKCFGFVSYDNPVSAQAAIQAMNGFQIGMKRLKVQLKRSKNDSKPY

CELF1(3) = CELF1(3) (Homo sapiens, UniProt Q92879)
CELF1(3), sequence (Q92879 370-486): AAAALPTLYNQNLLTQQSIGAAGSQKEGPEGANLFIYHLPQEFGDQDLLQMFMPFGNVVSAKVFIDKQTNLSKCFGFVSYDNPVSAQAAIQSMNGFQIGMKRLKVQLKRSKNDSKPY

A2BP1 = molecular target: T2, A2BP1 (Homo sapiens, UniProt Q9NWB1)
T2 sequence: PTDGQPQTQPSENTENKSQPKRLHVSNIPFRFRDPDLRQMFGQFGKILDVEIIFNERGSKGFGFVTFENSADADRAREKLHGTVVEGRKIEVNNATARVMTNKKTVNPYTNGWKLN

G3BP-2 = molecular target: T3, G3BP-2 (Homo sapiens, UniProt Q9UN86)
T3 sequence: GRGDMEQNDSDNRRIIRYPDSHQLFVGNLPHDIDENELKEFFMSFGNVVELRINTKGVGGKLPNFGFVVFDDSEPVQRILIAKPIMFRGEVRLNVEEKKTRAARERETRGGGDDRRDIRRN

hnRNP-A2/B1 = hnRNP-A2/B1 (Homo sapiens, UniProt P22626)
hnRNP-A2/B1, sequence (P22626 1-210): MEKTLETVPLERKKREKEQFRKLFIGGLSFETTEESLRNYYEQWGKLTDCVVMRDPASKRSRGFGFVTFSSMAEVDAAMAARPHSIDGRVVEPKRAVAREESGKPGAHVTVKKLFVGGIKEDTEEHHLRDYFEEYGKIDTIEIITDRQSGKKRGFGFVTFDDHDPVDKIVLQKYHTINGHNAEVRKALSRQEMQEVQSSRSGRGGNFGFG

DAZAP1 = molecular target: T4, DAZAP1 (Homo sapiens, UniProt Q96EP5)
T4 sequence: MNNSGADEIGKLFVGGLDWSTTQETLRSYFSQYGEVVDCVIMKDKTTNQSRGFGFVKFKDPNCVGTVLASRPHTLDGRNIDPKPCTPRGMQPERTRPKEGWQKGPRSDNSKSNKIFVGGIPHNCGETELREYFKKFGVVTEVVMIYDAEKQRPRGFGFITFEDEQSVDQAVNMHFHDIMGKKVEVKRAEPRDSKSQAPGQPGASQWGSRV

ELAVL2 = ELAVL2 (Homo sapiens, UniProt Q12926)
ELAVL2, sequence (Q12926 20-359): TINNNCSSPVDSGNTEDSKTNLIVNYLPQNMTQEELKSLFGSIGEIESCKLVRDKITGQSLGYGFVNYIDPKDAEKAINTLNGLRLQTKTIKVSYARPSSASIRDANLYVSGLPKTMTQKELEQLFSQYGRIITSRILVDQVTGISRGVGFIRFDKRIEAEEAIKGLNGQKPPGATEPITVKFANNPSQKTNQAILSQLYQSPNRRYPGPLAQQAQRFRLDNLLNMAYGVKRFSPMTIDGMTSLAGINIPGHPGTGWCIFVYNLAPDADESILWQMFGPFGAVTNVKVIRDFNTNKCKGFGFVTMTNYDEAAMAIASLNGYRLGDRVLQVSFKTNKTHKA

CPEB2 = molecular target: T5, CPEB2 (Homo sapiens, UniProt Q7Z5Q1)
T5 sequence: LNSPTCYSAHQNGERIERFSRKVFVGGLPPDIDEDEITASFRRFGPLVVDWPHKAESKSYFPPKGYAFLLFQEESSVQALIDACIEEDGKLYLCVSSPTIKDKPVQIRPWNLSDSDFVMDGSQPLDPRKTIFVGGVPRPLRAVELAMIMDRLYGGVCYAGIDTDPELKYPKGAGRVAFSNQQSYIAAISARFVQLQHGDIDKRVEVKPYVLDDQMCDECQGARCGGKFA

hnRNP-C1/C2 = hnRNP-C1/C2 (Homo sapiens, UniProt P07910)
hnRNP-C1/C2, sequence (P07910 1-110): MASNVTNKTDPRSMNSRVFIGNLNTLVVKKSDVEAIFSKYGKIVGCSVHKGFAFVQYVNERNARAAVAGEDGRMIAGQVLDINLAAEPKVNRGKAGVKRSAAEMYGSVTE

CELF6(3) = CELF6(3) (Homo sapiens, UniProt Q96J87)
CELF6(3), sequence (Q96J87 372-481): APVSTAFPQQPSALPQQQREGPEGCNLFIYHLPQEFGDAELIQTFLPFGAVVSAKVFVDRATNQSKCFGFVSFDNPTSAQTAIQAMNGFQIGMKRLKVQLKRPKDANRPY

Matrin-3 = molecular target: T6, Matrin-3 (Homo sapiens, UniProt P43243)
T6 sequence: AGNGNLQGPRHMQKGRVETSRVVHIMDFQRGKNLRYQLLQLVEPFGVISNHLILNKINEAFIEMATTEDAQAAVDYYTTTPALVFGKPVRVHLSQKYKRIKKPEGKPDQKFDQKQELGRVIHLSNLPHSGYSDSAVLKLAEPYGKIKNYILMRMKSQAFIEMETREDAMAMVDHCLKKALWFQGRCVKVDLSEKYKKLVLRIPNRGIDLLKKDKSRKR

ZCRB1 = ZCRB1 (Homo sapiens, UniProt Q8TBF4)
ZCRB1, sequence (Q8TBF4 1-110): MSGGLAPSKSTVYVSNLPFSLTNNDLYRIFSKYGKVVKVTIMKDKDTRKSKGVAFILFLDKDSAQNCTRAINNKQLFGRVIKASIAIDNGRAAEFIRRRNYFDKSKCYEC

Acinus(1) = molecular target: T7, Acinus(1) (Homo sapiens, UniProt Q9UKV3)
T7 sequence: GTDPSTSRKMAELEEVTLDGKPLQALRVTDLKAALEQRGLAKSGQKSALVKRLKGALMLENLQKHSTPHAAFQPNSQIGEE

CELF4(3) = CELF4(3) (Homo sapiens, UniProt Q9BZC1)
CELF4(3), sequence (Q9BZC1 380-486): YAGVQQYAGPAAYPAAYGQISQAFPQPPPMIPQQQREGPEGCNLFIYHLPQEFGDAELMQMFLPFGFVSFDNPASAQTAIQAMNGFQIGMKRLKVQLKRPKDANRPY

PABP3 = PABP3 (Homo sapiens, UniProt Q9H361)
PABP3, sequence (Q9H361 1-390): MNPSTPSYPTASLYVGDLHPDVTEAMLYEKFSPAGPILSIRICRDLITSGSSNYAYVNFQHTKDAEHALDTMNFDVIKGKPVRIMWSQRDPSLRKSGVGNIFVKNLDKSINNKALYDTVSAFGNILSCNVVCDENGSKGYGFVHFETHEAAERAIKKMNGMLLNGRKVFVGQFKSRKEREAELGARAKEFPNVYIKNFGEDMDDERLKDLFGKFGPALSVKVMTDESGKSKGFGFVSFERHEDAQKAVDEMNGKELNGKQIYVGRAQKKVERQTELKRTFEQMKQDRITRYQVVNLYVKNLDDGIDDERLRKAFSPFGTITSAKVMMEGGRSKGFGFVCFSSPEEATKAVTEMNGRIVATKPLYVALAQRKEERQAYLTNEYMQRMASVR

HNRPLL = molecular target: T8, HNRPLL (Homo sapiens, UniProt Q8WVV9)
T8 sequence: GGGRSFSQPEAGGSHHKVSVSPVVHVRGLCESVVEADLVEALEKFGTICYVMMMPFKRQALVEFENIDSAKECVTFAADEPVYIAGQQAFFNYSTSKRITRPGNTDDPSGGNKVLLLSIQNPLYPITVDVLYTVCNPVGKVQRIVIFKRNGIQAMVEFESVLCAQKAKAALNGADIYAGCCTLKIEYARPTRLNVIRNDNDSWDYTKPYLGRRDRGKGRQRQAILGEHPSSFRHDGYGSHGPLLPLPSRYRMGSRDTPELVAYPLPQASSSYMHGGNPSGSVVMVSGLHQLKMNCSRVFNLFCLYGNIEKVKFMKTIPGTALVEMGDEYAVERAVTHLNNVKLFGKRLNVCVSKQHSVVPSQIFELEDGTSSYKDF

CELF4(1-2), sequence (Q9BZC1 31-250): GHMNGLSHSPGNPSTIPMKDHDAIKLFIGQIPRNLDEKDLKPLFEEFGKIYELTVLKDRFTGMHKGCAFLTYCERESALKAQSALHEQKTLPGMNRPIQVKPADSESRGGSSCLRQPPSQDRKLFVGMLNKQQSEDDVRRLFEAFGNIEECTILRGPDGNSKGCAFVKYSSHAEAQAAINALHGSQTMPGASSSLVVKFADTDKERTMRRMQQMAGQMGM
CELF2(1-2), sequence (O95319 19-241): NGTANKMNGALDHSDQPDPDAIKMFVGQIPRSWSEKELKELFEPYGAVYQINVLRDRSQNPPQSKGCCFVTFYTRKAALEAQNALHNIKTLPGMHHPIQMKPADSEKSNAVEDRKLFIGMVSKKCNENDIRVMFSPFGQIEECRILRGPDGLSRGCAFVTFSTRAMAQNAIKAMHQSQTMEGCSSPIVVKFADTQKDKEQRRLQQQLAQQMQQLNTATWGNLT

Sequence | binding signal (CELF2(1-2)) | binding signal (CELF4(1-2)) | binding signal (BOLL) | binding signal (CELF1(1-2)) | binding signal (CELF2(3)) | binding signal (CELF1(3)) | binding signal (A2BP1) | binding signal (G3BP-2) | binding signal (hnRNP-A2/B1) | binding signal (DAZAP1) | binding signal (ELAVL2) | binding signal (CPEB2) | binding signal (hnRNP-C1/C2) | binding signal (CELF6(3)) | binding signal (Matrin-3) | binding signal (ZCRB1) | binding signal (Acinus(1)) | binding signal (CELF4(3)) | binding signal (PABP3) | binding signal (HNRPLL)
UAGCUUAUCAGACUGAUGUUGA | 21.3 ± 6.6 fluorescence intensity | 20.5 ± 0.276 fluorescence intensity | 567 ± 57.8 fluorescence intensity | 45.6 ± 13.3 fluorescence intensity | 1040 ± 177 fluorescence intensity | 1160 ± 14.2 fluorescence intensity | 2210 ± 93.6 fluorescence intensity | 330 ± 22.3 fluorescence intensity | 255 ± 27.4 fluorescence intensity | 717 ± 152 fluorescence intensity | 653 ± 28.8 fluorescence intensity | 118 ± 118 fluorescence intensity | 162 ± 10.4 fluorescence intensity | 42.1 ± 8.05 fluorescence intensity | 38.7 ± 15.4 fluorescence intensity | 189 ± 14.5 fluorescence intensity | – | – | – | –
UGAGGUAGUAGGUUGUGUGGUU | 156 ± 18.9 fluorescence intensity | 241 ± 6.35 fluorescence intensity | 986 ± 65.6 fluorescence intensity | 32.2 ± 23.1 fluorescence intensity | 2850 ± 134 fluorescence intensity | 2820 ± 118 fluorescence intensity | 3130 ± 57 fluorescence intensity | 967 ± 16.3 fluorescence intensity | 2240 ± 7.74 fluorescence intensity | 2560 ± 130 fluorescence intensity | 1370 ± 72.6 fluorescence intensity | 108 ± 11.6 fluorescence intensity | 742.6 ± 1.1 fluorescence intensity | 653 ± 52 fluorescence intensity | 496.54 ± 0.269 fluorescence intensity | 1440 ± 63.3 fluorescence intensity | 330 ± 24.8 fluorescence intensity | 33.3 ± 4.99 fluorescence intensity | 334 ± 26 fluorescence intensity | 120 ± 20.3 fluorescence intensity
AGAGGUAGUAGGUUGCAUAGUU | 63.2 ± 10.6 fluorescence intensity | 73.4 ± 2.28 fluorescence intensity | 995 ± 54.2 fluorescence intensity | 20.1 ± 13.8 fluorescence intensity | 2420 ± 70.3 fluorescence intensity | 2720 ± 64 fluorescence intensity | 4220 ± 134 fluorescence intensity | 942 ± 20.8 fluorescence intensity | 3610 ± 47.7 fluorescence intensity | 3900 ± 300 fluorescence intensity | 1660 ± 45 fluorescence intensity | 65.7 ± 16.8 fluorescence intensity | 406 ± 24 fluorescence intensity | 608 ± 73.6 fluorescence intensity | 201 ± 2.89 fluorescence intensity | 1460 ± 22.6 fluorescence intensity | 144 ± 9.49 fluorescence intensity | 28.9 ± 2.98 fluorescence intensity | 119 ± 10.5 fluorescence intensity | 123 ± 7.11 fluorescence intensity
UGAGGUAGUAGGUUGUAUAGUU | 29.8 ± 2.19 fluorescence intensity | 30.5 ± 1.88 fluorescence intensity | 175 ± 17.3 fluorescence intensity | – | 2178 ± 19.2 fluorescence intensity | 2270 ± 106 fluorescence intensity | 1110 ± 13.1 fluorescence intensity | 117 ± 15.5 fluorescence intensity | 1499 ± 4.81 fluorescence intensity | 1600 ± 139 fluorescence intensity | 608.35 ± 0.587 fluorescence intensity | 42.8 ± 2.43 fluorescence intensity | 244.2 ± 0.382 fluorescence intensity | 282 ± 110 fluorescence intensity | 69.3 ± 9.98 fluorescence intensity | 602 ± 7.03 fluorescence intensity | 37 ± 6.58 fluorescence intensity | – | 31.2 ± 7.62 fluorescence intensity | –
CAGUGCAAUGAUGAAAGGGCAU | 48.3 ± 1.66 fluorescence intensity | 68.5 ± 5.81 fluorescence intensity | 433.1 ± 0.594 fluorescence intensity | 29.4 ± 2.27 fluorescence intensity | 1010 ± 110 fluorescence intensity | 1043.4 ± 0.00707 fluorescence intensity | 3922 ± 30.6 fluorescence intensity | 1910 ± 49.7 fluorescence intensity | 2236 ± 9.55 fluorescence intensity | 1540 ± 260 fluorescence intensity | 965 ± 66.1 fluorescence intensity | 35.7 ± 11 fluorescence intensity | 146 ± 4.99 fluorescence intensity | 151 ± 17.8 fluorescence intensity | 116 ± 6.43 fluorescence intensity | 824 ± 79.4 fluorescence intensity | 130 ± 7.88 fluorescence intensity | 22.5 ± 0.509 fluorescence intensity | 60.5 ± 8.1 fluorescence intensity | 68.7 ± 5.11 fluorescence intensity
UGAGGUAGUAGGUUGUAUGGUU | 79.94 ± 0.219 fluorescence intensity | 96 ± 8.15 fluorescence intensity | 423 ± 34.1 fluorescence intensity | 24.5 ± 18.4 fluorescence intensity | 2750 ± 76 fluorescence intensity | 2750 ± 97.5 fluorescence intensity | 2938 ± 25.1 fluorescence intensity | 697 ± 11.7 fluorescence intensity | 2642 ± 18.6 fluorescence intensity | 2980 ± 146 fluorescence intensity | 1210 ± 62.5 fluorescence intensity | 66.6 ± 14.3 fluorescence intensity | 636.15 ± 0.594 fluorescence intensity | 628 ± 29.6 fluorescence intensity | 251.8 ± 1.32 fluorescence intensity | 1150 ± 9.06 fluorescence intensity | 162 ± 13.3 fluorescence intensity | 24.3 ± 1.9 fluorescence intensity | 211 ± 6.4 fluorescence intensity | 97.4 ± 6.78 fluorescence intensity
